This passage reports Potency and outcome results from PubChem BioAssay (Tox21).

Inconclusive results are not listed. Activity calls are given as the source filed them. Unless noted, calls follow the shape of the dose curve; as a rule, active = well fitted curve in the direction sought with a large enough effect in the repeat runs; inconclusive = weak or mixed curves; inactive = no such curve, though single readings can be large; an effect the other way counts as inactive or inconclusive.

The nature of assay [1]: A CellTox Green Cytotoxicity Assay to monitor cytotoxicity in HEK293 cells - 8 hour (AID 1224884). Also: nearly all actives have a fitted effect of over 35% in size. The essentials: (§1)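 HEK293 cells premixed with CellTox Green dye were seeded at 600 cells/well and left 5 h at 37 C/5% CO2 before pin transfer of 23 nL compound in DMSO. Fluorescence from dye bound to dead-cell DNA was read during 40 h treatment.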
A short description of assay [2]: qHTS RealTime-Glo MT Cell Viability Assay in HepG2 cells - 16 hour (AID 1224885). Also: nearly all actives have a fitted effect of over 50% in size. The essentials: (§2)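 Cell number in HepG2 cultures estimated from NanoLuc luminescence generated by metabolic reduction of a prosubstrate by living cells. The homogeneous, nonlytic format allowed repeated reads at 0, 8, 16, 24, 32 and 40 h of compound exposure.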
(In general: qHTS replaces the single test concentration by a dilution series.)

Assay [3] is described as follows: qHTS RealTime-Glo MT Cell Viability Assay in HEK293 cells - 24 hour (AID 1224886). Also: nearly all actives have a fitted effect of over 50% in size. Also: potency is read from the fitted curve at half-maximal effect. The essentials:
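Homogeneous bioluminescent viability format in HEK293 cells (600 cells/well). Following 5 h at 37 C/5% CO2, 23 nL compound was pintooled; the signal was measured repeatedly during 40 h incubation.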

A short description of assay [4]: qHTS RealTime-Glo MT Cell Viability Assay in HEK293 cells - 8 hour (AID 1224887). Also: top concentration of the series differs between compounds; nearly all actives have a fitted effect of over 50% in size. The method in brief: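 HEK293 cells mixed with RealTime-Glo reagents (NanoLuc plus cell-permeant prosubstrate) at 600 cells/well, preincubated 5 h at 37 C/5% CO2, then given 23 nL compound in DMSO. Nonlytic luminescence from viable cells was read at 0, 8, 16, 24, 32 and 40 h.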
Assay [5] can be described thus: qHTS RealTime-Glo MT Cell Viability Assay in HepG2 cells - 0 hour (AID 1224889). Also: nearly all actives have a fitted effect of over 50% in size. The essentials: as §2
The nature of assay [6]: A CellTox Green Cytotoxicity Assay to monitor cytotoxicity in HepG2 cells - 8 hour (AID 1224890). Also: nearly all actives have a fitted effect of over 45% in size. The method in brief:
(§3)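 HepG2 cells were seeded together with the CellTox Green dye at 600 cells/well, left 5 h at 37 C/5% CO2, then given compounds in DMSO. Fluorescence from dye bound to dead-cell DNA was read repeatedly over 40 h of treatment at 37 C.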

Assay [7] can be described thus: qHTS assay to identify small molecule antagonists of the estrogen receptor alpha (ER-alpha) signaling pathway using the BG1 cell line in the presence of 0.1 nM 17-beta-estradiol - cell viability counter screen (AID 1259241). Also: nearly all actives have a fitted effect of over 40% in size. The method in brief: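 Estradiol-stimulated (0.1 nM) VM7Luc4E2 cells exposed to compounds 22 hr; viability measured by fluorescence of cleaved CellTiter-Fluor substrate after 30 min.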

Assay [8] in a line: qHTS assay to identify small molecule antagonists of the androgen receptor (AR) signaling pathway using the MDA cell line in the presence of 0.5 nM R1881 - cell viability counter screen (AID 1259242). Also: nearly all actives have a fitted effect of over 45% in size. The essentials: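 MDA-kb2 cells (human breast carcinoma, stably carrying MMTV-luciferase reporter) were exposed to compounds with 0.5 nM R1881 (final) for 16 hr at 37C, 0% CO2; viability then read as live-cell protease fluorescence (CellTiter-Fluor, 30 min) in the same wells.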

In assay [9] the target is Estrogen receptor (Homo sapiens) (UniProt P03372). In words: qHTS assay to identify small molecule antagonists of the estrogen receptor alpha (ER-alpha) signaling pathway using the BG1 cell line in the presence of 0.1 nM 17-beta-estradiol (AID 1259244). Also: nearly all actives have a fitted effect of over 50% in size. The method in brief: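 VM7Luc4E2 cells (endogenous full-length ER-alpha, stable 4xERE-luciferase) were grown 5 days in phenol red-free medium with charcoal-stripped FBS, then exposed 22 h at 37C to compounds plus 0.1 nM (final) 17beta-estradiol; ONE-Glo luminescence read-out.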

The nature of assay [10]: qHTS assay to identify small molecule HDAC inhibitors - cell viability counter screen (AID 1259365). The essentials: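 After overnight seeding at 1,500 cells per well, wild-type HCT-116 cultures took up compounds in DMSO for 2hr at 37 C. Viable cell content came from luminescence with CellTiter-Glo.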
Assay [11] is described as follows: qHTS assay to identify small molecule agonists of the sonic hedgehog signaling (Shh) pathway - cell viability counter screen (AID 1259366). Also: nearly all actives have a fitted effect of over 50% in size. Also: potency is read from the fitted curve at half-maximal effect. The essentials:
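Same-well cytotoxicity read. Gli1-Luc reporter 3T3 cells; compounds 24hr, 37C/5% CO2; CellTiter-Fluor fluorescence.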

Assay [12] in a line: qHTS assay to identify small molecule agonists of the sonic hedgehog signaling (Shh) pathway (AID 1259368; calls by dose curve; also: series mostly up to about 92 µM; nearly all actives have a fitted effect of over 15% in size). The essentials:
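NIH/3T3-derived 3T3Gli1-Luc cells carrying a stably integrated Gli1 response element–firefly luciferase reporter were plated, left 4 hr at 37 C, then given compounds in DMSO for 24 hr. Luminescence was read 30 min after adding luciferase reagent.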

Assay [13] is described as follows: A CellTox Green Cytotoxicity Assay to monitor cytotoxicity in HepG2 cells - 32 hour (AID 1224883). Also: nearly all actives have a fitted effect of over 50% in size. The method in brief:
as §3

The nature of assay [14]: A CellTox Green Cytotoxicity Assay to monitor cytotoxicity in HEK293 cells - 16 hour (AID 1224888). Also: nearly all actives have a fitted effect of over 35% in size. The method in brief: as §1
A short description of assay [15]: qHTS assay to identify small molecule phospholipidosis (PLD) inducers (AID 1259344; active = well fitted curve in the direction sought with a large enough effect; an effect the other way counts as inactive or inconclusive). The method in brief: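 HepG2 cells on collagen I, attached 4 h at 37 C, were co-treated with compound and LipidTOX Red dye for 24 h at 37 C, then fixed with paraformaldehyde plus Hoechst 33342 and imaged by high-content microscopy for phospholipid accumulation.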
Assay [16] can be described thus: qHTS assay to identify small molecule HDAC inhibitors (AID 1259364). Also: top concentration of the series differs between compounds; nearly all actives have a fitted effect of over 45% in size. The essentials:
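Wild-type HCT-116 cells were plated overnight, exposed to compounds for 2 h at 37 °C, then given HDAC-Glo class I/II luminogenic reagent for 30 min at room temperature before luminescence was read.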

Assay [17] is described as follows: qHTS assay to identify small molecule antagonists of the sonic hedgehog signaling (Shh) pathway - cell viability counter screen (AID 1259367). Also: nearly all actives have a fitted effect of over 55% in size. Also: potency is read from the fitted curve at half-maximal effect. The method in brief: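 NIH/3T3-derived Gli1-Luc reporter cells (2,000 per well) rested 4 hr at 37 C, then received DMSO compounds plus conditioned medium. After 23 hr of treatment, CellTiter-Fluor was added for 1 hr at 37C and fluorescence read.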

Assay [18] can be described thus: A CellTox Green Cytotoxicity Assay to monitor cytotoxicity in HepG2 cells - 0 hour (AID 1224882). Also: nearly all actives have a fitted effect of over 35% in size. The method in brief:
as §3

Estrogen receptor (Homo sapiens), sequence (P03372 whole entry, looked up): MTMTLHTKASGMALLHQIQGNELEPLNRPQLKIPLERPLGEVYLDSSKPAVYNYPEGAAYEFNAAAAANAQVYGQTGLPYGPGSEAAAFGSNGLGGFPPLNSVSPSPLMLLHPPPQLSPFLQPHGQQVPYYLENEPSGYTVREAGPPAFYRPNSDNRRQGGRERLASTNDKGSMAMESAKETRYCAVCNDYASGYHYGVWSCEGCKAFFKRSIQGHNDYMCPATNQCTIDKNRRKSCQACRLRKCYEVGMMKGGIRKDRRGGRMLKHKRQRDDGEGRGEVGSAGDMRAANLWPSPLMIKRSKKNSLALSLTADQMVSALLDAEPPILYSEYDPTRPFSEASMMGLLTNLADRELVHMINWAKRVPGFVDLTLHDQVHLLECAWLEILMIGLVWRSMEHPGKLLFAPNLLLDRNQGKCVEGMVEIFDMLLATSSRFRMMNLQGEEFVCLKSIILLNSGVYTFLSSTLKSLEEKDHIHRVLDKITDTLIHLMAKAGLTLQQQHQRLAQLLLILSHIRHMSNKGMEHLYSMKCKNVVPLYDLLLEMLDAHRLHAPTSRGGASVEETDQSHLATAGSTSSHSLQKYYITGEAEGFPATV

With `CC(C)(C)c1ccc(OCC2CO2)cc1` (configuration not stated), the Potency result in [1], in assay [2], in [3], in assay [4], in assay [5] and in assay [6] was “inactive” in each case. The Potency result in assay [7], in assay [8], in assay [9] and in assay [11] was “inactive” in each case. Further, the call in assay [10] and in assay [12] was inactive.
Turning to `CC(C)(C)C(=O)OCOP(=O)(COCCn1cnc2c(N)ncnc21)OCOC(=O)C(C)(C)C`, the Potency entry in [13], in [1], in assay [2], in [4], in assay [14] and in assay [5] was “inactive” each time. Further, the Potency entry in assay [7], in [8] and in assay [15] was “inactive” throughout. For the same compound, the call in assay [10] and in [12] was inactive. The Potency in assay [11] is 10.6 µM (active).
Consider `CC[C@@H]1C[C@H](N(Cc2cc(C(F)(F)F)cc(C(F)(F)F)c2)C(C)=O)c2cc(C(F)(F)F)ccc2N1C(=O)OC(C)C`, for which the Potency result in [13], in [1], in assay [2], in [4], in [14] and in [5] was “inactive” in each case. The Potency result in assay [6], in assay [7], in [8], in assay [9], in assay [16] and in assay [11] was “inactive” each time. The Potency result in assay [17] was “inactive”. The compound was called inactive in [10] and in assay [12].
As to `O=C(O)c1cn(C2CC2)c2cc(Cl)c(F)cc2c1=O`, the Potency result in assay [18], in [13], in assay [2], in assay [5], in assay [6] and in assay [7] was “inactive” in each case. Besides, the Potency entry in assay [8], in assay [9], in assay [11] and in assay [17] was “inactive” throughout. In addition, in assay [12], the outcome was inactive.
Turning to `CCN(CC)CCOc1ccc2c(c1)C(=O)c1cc(OCCN(CC)CC)ccc1-2`, the Potency entry in [18], in assay [1], in assay [2], in assay [5], in assay [6] and in assay [7] was “inactive” in each case. For the same compound, the Potency entry in assay [16], in assay [11] and in assay [17] was “inactive” each time. Moreover, the Potency in assay [3] was 10.7 µM (active). The call in [10] and in assay [12] was inactive.
For `C=Cc1c(C)c2cc3[nH]c(cc4nc(cc5nc(cc1[nH]2)C(C)=C5CCC(=O)O)C(CCC(=O)O)=C4C)c(C)c3C=C`, the Potency result in assay [13], in assay [1], in assay [2], in assay [3], in assay [4] and in assay [14] was “inactive” throughout. Also, the Potency result in assay [5], in [6], in assay [9], in assay [15] and in assay [16] was “inactive” each time. Besides, the call in assay [10] and in assay [12] was inactive. Besides, the Potency in assay [11] was 13.3 µM (active); in assay [17], 23.7 µM (active).
For the compound `CCCCOc1cc(C(=O)OCCN(CC)CC)ccc1N`, the Potency result in [1], in [2], in assay [3], in assay [4], in assay [14] and in assay [5] was “inactive” throughout. In addition, the Potency result in assay [7], in assay [8], in assay [9], in assay [15], in assay [16] and in assay [11] was “inactive” throughout. The compound was called inactive in [10] and in [12].
Take `O=C(O)/C=C/c1cnc[nH]1`: the Potency entry in assay [18], in assay [13], in assay [2], in [3], in assay [4] and in [14] was “inactive” each time. Also, the Potency result in [5], in [6], in assay [7], in [8], in [16] and in assay [11] was “inactive” throughout. The Potency entry in [17] is “inactive”. Besides, the compound was classed as inactive in assay [10] and in [12].
Consider `OC(CCN1CCCCC1)(c1ccccc1)C1CCCCC1` (configuration not stated), for which the Potency entry in assay [18], in assay [13], in assay [1], in assay [2], in [14] and in [5] was “inactive” each time. Moreover, the Potency result in assay [6], in [7], in assay [8], in assay [9], in assay [15] and in [16] was “inactive” each time. Also, the Potency entry in assay [11] and in assay [17] was “inactive” each time. For the same compound, the outcome in assay [10] and in assay [12] was inactive.
